GBA activity – Glucocerebrosidase. Lysosomal acid glucosylceramidase (Homo sapiens), P04062. purified enzyme, resorufin glucoside fluorescence (screen aimed at inhibitors), 20 min. Potency, µM. 48,000 compounds, 1.1% hits. AID 360, 2006; in the data active = potency below about 15 µM; inconclusive = mostly about 16 µM to 33 µM;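 also: the screen sought inhibitors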
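Normal human glucocerebrosidase (0.2 nM final) was assayed with resorufin β-D-glucopyranoside (30 uM final) in 50mM citric acid/KH2PO4, 10mM sodium taurocholate, 0.01% tween-20, pH 5.9. Compounds were titrated; fluorescence (Ex 548, Em 600) read after 20 min at RT.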
Hsp90 Hop PPI – qHTS Assay for Disrupters of an Hsp90 Co-Chaperone Interaction | Hsp90 C-terminal peptide / TPR2A (Hop) interaction, human | AlphaScreen TPR2A-His6 binding biotin-Hsp90 C-terminal peptide | Potency, µM (titrated, usually from 57 µM) | 71,000 compounds, 0.44% hits; active = well fitted curve in either direction with a large enough effect; inconclusive = small, poorly fitted or top-dose-only effect, or another doubt
15-hLO inh – qHTS Assay for Inhibitors of 15-hLO (15-human lipoxygenase); 74,000 compounds, 1.4% hits; Potency, µM (highest dose often 57.1 µM), usual class: inhibitors; purified 15hLO-1, xylenol orange hydroperoxide absorbance; also: nearly all actives have a fitted effect of over 55% in size
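Readout: Fe(III)-xylenol orange absorbance, 573-to-405 nm ratio as reaction progress. Enzyme 40 nM purified human 15hLO-1, substrate 50 uM arachidonic acid, 6 min RT after 15 min compound preincubation; Hepes pH 7.5 buffer with Triton X-100.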
USP2a inh – qHTS Assay for Inhibitors of Ubiquitin-specific Protease USP2a | USP2a enzymatic assay, qHTS inhibition | 60,000 compounds, 0.1% hits | AID 927, 2007 | Potency, µM (top dose mostly 38.3 µM), actives largely listed as inhibitors | Ubiquitin carboxyl-terminal hydrolase 2 (Homo sapiens), O75604; also: nearly all actives have a fitted effect of over 60% in size
Target sequence (O75604 whole entry, looked up): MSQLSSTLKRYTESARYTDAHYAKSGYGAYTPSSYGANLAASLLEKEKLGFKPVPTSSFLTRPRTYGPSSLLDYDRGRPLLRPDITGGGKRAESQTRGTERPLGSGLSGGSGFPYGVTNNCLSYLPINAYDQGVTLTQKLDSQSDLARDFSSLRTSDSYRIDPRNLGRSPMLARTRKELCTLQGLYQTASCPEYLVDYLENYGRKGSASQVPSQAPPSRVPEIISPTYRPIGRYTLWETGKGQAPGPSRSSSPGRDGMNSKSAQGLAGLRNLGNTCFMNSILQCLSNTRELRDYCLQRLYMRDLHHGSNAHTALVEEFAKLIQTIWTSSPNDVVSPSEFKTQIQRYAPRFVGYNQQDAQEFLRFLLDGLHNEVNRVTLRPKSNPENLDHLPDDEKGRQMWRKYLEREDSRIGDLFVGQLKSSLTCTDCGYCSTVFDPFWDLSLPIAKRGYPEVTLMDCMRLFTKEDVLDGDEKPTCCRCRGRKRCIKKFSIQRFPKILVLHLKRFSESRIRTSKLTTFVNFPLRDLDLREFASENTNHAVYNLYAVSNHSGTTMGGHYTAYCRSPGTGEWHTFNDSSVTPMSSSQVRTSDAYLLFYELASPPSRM
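Coupled readout: USP2-cleaved Ub-PLA2 (20nM final) turns over NBD C6-HPC (20uM final), Ex 460nm/Em 535nm after 2.5 h, time-zero read flagging artifacts. Enzyme (20nM final, pH 8.0 Tris) given 30 min RT with compound first; NEM defines full inhibition.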
Tau fil binding – qHTS Assay for Tau Filament Binding | recombinant tau filaments, thioflavin S fluorescence, 15 h; filaments grown with octadecylsulfate alongside compound | Potency, µM (highest dose often 57.1 µM) | 71,000 compounds, 2% hits | AID 596, 2007;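 also: actives lower thioflavin S fluorescence by blocking filaments or displacing dye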
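ThS-based fibril read: tau 1 uM final, inducer ODS 30 uM final, 37 C for 15 h, ex 450/em 510 nm.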
PK Bst – Pyruvate Kinase. 51,000 compounds, 1.2% hits. Potency, µM. AID 361, 2006. purified pyruvate kinase, luminescence ATP production; ribose 5-phosphate activator present at AC10; in the data active = potency below about 11 µM; inconclusive = mostly about 12 µM to 25 µM;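 the screen sought inhibitors and activators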
Numbers stand for hits; 0 = inactive; ? = inconclusive; - = not tested or not shown; ! = a repeat was not active; [ ] = remark or other dose. A selection: hits, their analogues and other compounds. The true share with any hit is near 4.6%. Unless noted, calls follow the shape of the dose curve; as a rule, active = well fitted curve in the direction sought with a large enough effect; inconclusive = small, poorly fitted or top-dose-only effect, or another doubt; inactive = no such curve, though single readings can be large; an effect the other way counts as inactive or inconclusive.

SMILES	GBA activity	Hsp90 Hop PPI	15-hLO inh	USP2a inh	Tau fil binding	PK Bst
CCCn1cnc2c(c1=O)c1nc3ccccc3nc1n2CCc1ccccc1	7	0	0	0	0	0
COc1ccc(OC2C(O)COC2/C=C/c2ccccc2)cc1 (stereo unspecified)	-	-	0[11.4 µM]	-	-	-
COc1ccccc1NC(=O)CSCC(N)=O	0	?	0	0	0	0
COc1cc(C(=O)Nc2nc(-c3cccs3)cs2)cc(OC)c1OC	0	0	16µM	0	0	0
O=C(CSc1nnc(-c2ccc(Cl)cc2)o1)N1CCN(c2ccccc2)CC1	0	0	0	0	13µM	0
COC1=Cc2c(ccc3ccc(=O)oc23)OC1(C)C	-	0	32µM	0	0	-
Cc1ccc2cc(C(c3nnnn3CC3CCCO3)N3CCCC4(CCCCC4)C3)c(=O)[nH]c2c1 (stereo unspecified)	10.1	0	0	0	0	0
CO[C@@H]1COC(=O)C/C=C\[C@@H](C)COC(=O)[C@H](Cc2ccccc2)NC(=O)C/C=C\[C@H]1C	-	-	0[11.4 µM]	-	-	-
Cn1c(=O)c(-c2cc(F)cc(F)c2)nc2cnc(Oc3ccccc3)nc21	-	0	0	0	13µM	-
N#CCCn1c(=O)c(-c2cc(F)cc(F)c2)nc2cnc(Nc3ccccc3)nc21	-	0	0	0	0	-
CCOC(=O)c1c(-c2cccs2)csc1NC(=O)c1ccco1	0	0	0	0	0	0
CC(=O)O[C@](C)(CCC=C(C)C)C1CC=C(C)CC1 (stereo partly specified)	-	-	12.6µM	0	-	-
CCCCNc1cc(C)nc(NCc2ccccc2)n1	6.26	0	0	0	0	0
Cn1c(C(=O)Nc2ccc3c(c2)OCCO3)cc2sccc21	0	0	0	0	?	3.01
O=C(Nc1ccc(Br)c2cccnc12)c1ccc(Cn2cc(Cl)cn2)o1	9.2	0	0	0	0	0
COc1ccccc1CCn1c(=O)c(-c2ccc(Cl)cc2)nc2cncnc21	-	0	0	0	12.6µM	-
CCc1nnc(NC(=O)C2CCN(S(=O)(=O)Cc3ccccc3)CC2)s1	4.3	0	0	0	0	0
C=CCN1C(=Nc2cccnc2)SCC1(O)c1ccc(C)cc1 (stereo unspecified)	0	?	0	0	0	-
COc1ccc(C(=O)n2nc(-c3ccco3)nc2SC)cc1OC	0	0	0	0	0	0
O=C(Nc1nc(-c2ccc(S(=O)(=O)N3CCCCCC3)cc2)cs1)c1cccs1	13.9	0	0	0	0	0
CC1C(C#N)=C(N)OC2=C1C(=O)CC(C)(C)C2 (stereo unspecified)	-	0	0	0	0	-
COc1cc(C2Nc3cccc4cccc(c34)N2)cc(OC)c1O	0	0	0	0	3.98µM	0
Cc1ccc(OCc2nnc(SCC(=O)NCc3ccccc3)n2C)cc1	0	0	0	0	0	0
CC(C)Cn1c2nc3ccccc3nc2c2c(=O)n(CCN3CCOCC3)cnc21	?	0	?	0	25µM	0
COc1ccccc1OCc1ccc(C(=O)Nc2ccncc2)o1	13.2	0	0	0	0	0
SMILES	GBA activity	Hsp90 Hop PPI	15-hLO inh	USP2a inh	Tau fil binding	PK Bst
CC(C)C(=O)Nc1cccc(-c2cn3ccsc3n2)c1	-	0	0	0	0	-
COc1ccc2sc(NC(=O)c3ccco3)nc2c1	0	0	0	0	0	5.44
CCOC(=O)c1c(C)[nH]c(C(=O)COC(=O)CCC(=O)c2ccc3c(c2)OCCO3)c1C	11.4	0	0	0	0	0
O=C(Nc1ccc2c(c1)OCO2)C1COc2ccccc2O1 (stereo unspecified)	-	0	0	0	12.6µM	-
NCCNCCNCCNCCN	-	5µM	0	-	0	-
O=C(O)c1cccc(COc2ccccc2Cl)c1	0	0	0	0	0	6.7
COc1ccccc1-c1nc(N(C)C)c2ccccc2n1	-	0	?	0	16µM	-
O=C(NC[C@H]1CCCCN1)c1cc(OCC(F)(F)F)ccc1OCC(F)(F)F	-	0	0	0	39.8µM!	-
NS(=O)(=O)c1ccc(Nc2nc(-c3ccc(O)cc3)cs2)cc1	0	0	25.1µM	0	0	?
O=C(/C=C\Nc1ccccn1)c1ccccc1	-	0	0	0	0	-
CC(C)c1cc(=O)oc2c3c4c(cc12)CCCN4CCC3	-	0	0	0	0	-
O=C(NCC1CCCO1)c1ccc2c(=O)n(CCc3ccccc3)c(=O)[nH]c2c1 (stereo unspecified)	0	0	0	0	0	0
COC(=O)C/C=C1\c2ccccc2[C@H](OC)[C@H]1C	-	-	0[11.4 µM]	-	-	-
COc1ccc(C(=O)NCCc2nnc(SCc3nc4ccccc4c(=O)[nH]3)n2C)cc1	0	0	0	0	0	0
Cn1cc(C2NC(=O)c3c(sc4c3CCCC4)N2)c2ccccc21 (stereo unspecified)	-	0	0	-	3.16µM	-
CC1=C2C(CCS2(=O)=O)CC2(C1)C(=O)OC(C)(C)OC2=O (stereo unspecified)	0	0	0	0	0	0
CO[C@H]1/C=C/O[C@@]2(C)Oc3c(C)c(O)c4c(O)c(c5c(c4c3C2=O)NC2(CCN(CC(C)C)CC2)N=5)=NC(=O)/C(C)=C\C=C\[C@H](C)[C@H](O)[C@@H](C)[C@@H](O)[C@@H](C)[C@H](OC(C)=O)[C@@H]1C	-	0	?	-	0.398µM	-
Cn1c(=O)c2c(nc(SCC(=O)NCc3ccco3)n2C)n(C)c1=O	0	0	0	0	0	0
CNc1nn(-c2cccc(Cl)c2)nc1N	0	0	0	0	16µM	-
Cc1cc(C)nc(NCCCc2ccccc2)n1	-	0	0	-	0	0
COc1ccc(Oc2ncc3nc(-c4cn(C)c5ccccc45)c(=O)n(CCC#N)c3n2)cc1	-	5.01µM	0	0	0	-
CC1=C(C(=O)NCc2ccccc2)C(c2ccc(C)o2)n2ncnc2N1 (stereo unspecified)	0	0	0	0	0	0
CCNc1nc(NCC)n2c(SCc3nc4ccccc4c(=O)[nH]3)nnc2n1	0	0	0	0	0	7
CCC(C)NC(=O)C1CC(c2cccc(OC)c2)=NO1 (stereo unspecified)	0	0	0	0	0	0
O=C1NC(=O)[C@@H]2C3c4ccccc4C=CN3[C@H](C(=O)c3cccs3)[C@H]12 (stereo partly specified)	0	0	0	0	0	6.21
OCCNc1nc(N2CCN(Cc3ccccc3)CC2)nc2ccccc12	13	0	?	0	0	-
CC(C)CC(/C(O)=C(\C#N)c1nc2ccccc2[nH]1)N1C(=O)c2ccccc2C1=O (stereo unspecified)	-	0	0	0	12.6µM	-
Cc1onc(-c2ccccc2Cl)c1C(=O)N1CCN(c2ccccc2)CC1	0	0	0	0	0	0
Cc1cc(C)c2c(CN3CCN(Cc4ccc5c(c4)OCO5)CC3)cc(=O)oc2c1	-	0	0	0	0	0
